Data as given in the supplement of paper PMC6555819.

Legend:
Test in all cases: PBM binding z-score (relative to random genomic background probes); higher = stronger binding; sequences stand for … in GC…GCGATTGACAGCGTAGAATGAAGG
[1] = system: FXR:RXRa (NR concentration 270 nM, RXRa partner concentration 90 nM)
In short: (§1)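 Binding buffer was PBS pH 7.4 with 2% milk, 0.02% Triton X-100, 1 mM DTT, 0.2 mg/mL BSA and 0.4 mg/ml salmon testes DNA. In it, ligand-free nuclear receptor dimers were incubated 1 h on custom Agilent 4×180K protein-binding microarrays carrying double-stranded probes. Antibodies against each partner (one per run) detected binding, and z-scores were calculated against random background probes after regression normalization of scanned fluorescence.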

[2] = system: LXRa:RXRa (NR concentration 270 nM, RXRa partner concentration 90 nM)
In short: as §1

[3] = system: LXRa homodimer (NR concentration 270 nM)
In short: as §1

[4] = system: LXRb:RXRa (NR concentration 270 nM, RXRa partner concentration 90 nM)
In short: as §1

[5] = system: LXRb homodimer (NR concentration 270 nM)
In short: as §1

[6] = system: PPARa:RXRa (NR concentration 270 nM, RXRa partner concentration 90 nM)
In short: as §1

[7] = system: PPARg:RXRa (NR concentration 180 nM, RXRa partner concentration 90 nM)
In short: as §1

[8] = system: PPARg:RXRa 270nM:90nM, anti-RXR (NR concentration 270 nM, RXRa partner concentration 90 nM)
In short: as §1

[9] = system: PPARg:RXRa 30nM:10nM, anti-RXR (NR concentration 30 nM, RXRa partner concentration 10 nM)
In short: as §1

[10] = system: PPARg:RXRa 90nM:30nM, anti-RXR (NR concentration 90 nM, RXRa partner concentration 30 nM)
In short: as §1

Sequence	PBM binding z-score [1]	PBM binding z-score [2]	PBM binding z-score [3]	PBM binding z-score [4]	PBM binding z-score [5]	PBM binding z-score [6]	PBM binding z-score [7]	PBM binding z-score [8]	PBM binding z-score [9]	PBM binding z-score [10]
ACTAGCAGGCCAAGTTTAGGTCACTCAAACAAAG	0.818	0.384	0.281	0.929	-0.282	1.6	0.288	0.528	-0.151	0.000314
AGAATGAGGTTACCAAAGATCGGGGAAACGCTTG	1.75	4.95	-0.394	2.39	-0.29	3.28	2.29	2.42	0.813	1.48
CGAACTAGGTCATTGATAGGACAGTGAATAGTAA	3.4	2.63	0.471	1.82	-0.194	4.38	7.14	5.99	3.25	5.56
TAGCCTAGGTCATGGGCCAGTAAACCACGCGAAC	4.54	3.68	0.175	2.43	-0.182	4.46	3.46	3.97	1.13	2.88
TCTGGTAGATCAGCAGGTTAAGAAAGCTGGCCAA	-0.0813	-0.0843	-0.0573	0.308	-1.12	0.507	-0.637	1.06	1.81	1.12
GCTACCAGGCCATTTGGGTCACTCAATGACGGGC	0.22	0.0663	-0.549	0.301	-0.419	1.57	0.923	0.744	-0.356	0.658
CAAACTAGGTCAAAGGTCAAAGTGGAGCCAACCA	7.94	7.01	5.57	6.96	3.14	7.45	13.9	11.2	12.3	13.7
GGTACAGGGTCAAGGCCAGAGTACGCGTATTGAT	6.7	3.85	0.0121	3.89	-0.206	5.92	5.62	5.68	2.38	4.07
AATTACGGGTCAACGAGGTTATAGCACGCGTATA	7.35	6.12	3.47	4.88	1.02	6	6.93	6.19	2.81	5.1
TCTGCTAGGTCAACGATGCTCAGCTAATCTGCTA	2.94	1.88	-0.569	1.22	-0.547	3.02	2.04	2.92	1.7	2.32
TAGCCAAGGTCATTGGGCCAGTATAGTACGCATC	7.45	5.57	1.49	4.67	0.952	5.95	6	5.57	2.47	3.59
GCTAGTTGGTCCGTAAAAGGTCACACACCGGTCG	3.14	4.48	3.93	3.92	0.618	4.14	1.33	3.29	0.779	2.39
TCGAGTAGGTTAGGGGCATTGAGAATGGCGTCGA	0.089	0.155	-0.182	0.843	-0.13	1.18	0.706	1.97	1.38	1.51
CATAGCAGGCCAATCTGGGTCACTCAAGGCTTGA	0.72	1.46	-0.00669	0.604	0.0178	3.01	2.72	2.73	0.652	2.05
GCTAGAAGGCCATTTGGGTCACTCAATGACGGGC	0.421	0.146	-0.572	0.474	-0.706	1.49	0.807	0.44	-0.268	-0.245
ATATGTAGGTTACATCAGGGTCATTCAGGCTATG	3.26	4.84	2.29	3.97	0.66	5.17	6.84	5.54	3.17	4.87
AGTCAAAGTTCAGGACGAGGCAACGTAAAGCACG	3.7	3.55	1.2	1.5	-0.0334	3.22	4.51	4.56	1.57	3.42
GCAGACACGTGAAACGCAGGTAACTCAGGGTGGC	-0.868	-0.737	-0.81	-0.691	-1.29	-0.718	0.584	-0.446	-0.559	-0.87
GATACAGGGTCAGCTAGAGCCCAGAGTATGGAAA	4.49	2.36	-0.499	2.18	-0.471	4.59	3.94	3.29	0.917	2.03
AGTCAAAGTTCAATAGGTAACGTAAGATTCAGCT	5.27	5.09	3.45	3.08	1.59	4.37	5.82	5.74	2.88	4.97
ATATGTAGGTTAGCTCGGGTCATTCAGACTAGGC	2.55	4.5	1.52	2.65	0.733	4.08	4.25	3.8	1.34	3.09
CAAATTAGGTCAAGAGGTCAAAGTCCGCTTCCCG	7.34	6.64	6.19	6.05	2.41	6.6	9.93	8.63	8.32	9.12
CGTCCAAGTTCAAGGTAACGTAACAGAAAGCAGC	2.88	2.37	0.562	1.53	0.319	2.68	1.17	1.4	0.382	1.04
AGAATGAGGTTACCAAAGATCAGGGACACGCTTG	2.25	6.38	-0.0151	3.01	-0.234	3.38	2.84	2.9	0.908	2.29
TGTTGTAGATCAACAGGAGGTTAAGAAAGATCGA	0.0129	0.966	0.018	0.701	-0.0946	0.963	-0.033	0.456	0.304	0.492
